Test results taken from the antibiotic and cytotoxicity screens of Wong et al. (2023).
Out of some 39,000 compounds screened, about 1,500 (3.8%) were called active. Only a selection was taken, and actives are over-represented in it overall.

Tested on: HSkMC (human skeletal muscle cells)
Experiment: cytotoxicity call (relative viability < 0.9)
Conditions: 10 µM

SMILES	cytotoxicity call
COc1ccc(C(CN(C)C)C2(O)CCCCC2)cc1.Cl (stereo not given)	inactive
CN1CCOCC12CCN(c1ncccn1)CC2	inactive
CN[C@@H](C)Cc1cnccn1	inactive
O=C1C=C2C(=CCOC2O)O1 (stereo not given)	active
Cc1cc(O[C@@H]2O[C@H](CO)[C@@H](O)[C@H](O)[C@H]2O)c2c3c(c(=O)oc2c1)CCC3	inactive
CN(C)C(=O)CCC(=O)N1C[C@H]2C[C@@H]1CN2	inactive
Cn1ccnc1CN1CCC[C@]2(CCNC2=O)C1	inactive
CC1(C)[C@@H](C=C(Br)Br)[C@@H]1C(=O)O[C@@H](C#N)c1cccc(Oc2ccccc2)c1	inactive
CC1=C(O)C(=O)C=C2C1=CC=C1C2(C)CCC2(C)C3CC(C)(C(=O)O)CCC3(C)CCC12C (stereo not given)	active
CC(=O)OC[C@]12CCC(C)=C[C@H]1O[C@@H]1[C@H](O)[C@@H](OC(C)=O)[C@@]2(C)[C@]12CO2	active
C=CCN1C[C@H]2CN(C(C)C)C[C@H]2C1=O	inactive
C[C@H]1CN(C)[C@@H](C)C[C@@H]1n1[nH]c(=O)cc1N	inactive
CC(C)CC(CN)CC(=O)O (stereo not given)	inactive
C#CC1(O)CCC2C3CCC4=CC(=O)CCC4(C)C3CCC21C (stereo not given)	inactive
O=C(O)C=CCO	inactive
NC(=O)c1ccc(N)nc1	inactive
NCC1(c2c(F)cc(F)cc2F)CC1	inactive
Oc1ccc(Cl)cc1Cc1cc(Cl)ccc1O	inactive
NCCc1ccncc1	inactive
Cc1cc(C(C#N)c2ccc(Cl)cc2)c(Cl)cc1NC(=O)c1cc(I)cc(I)c1O (stereo not given)	inactive
CNC(=O)Oc1ccc2c(c1)C1(C)CCN(C)C1N2C.O=S(=O)(O)O (stereo not given)	inactive
CC(C)Oc1ccc(CCN)cc1	inactive
[N-]=[N+]=NCc1ccccc1C[C@]1(C(=O)N2CCOCC2)N=C(c2ccc(OCCCO)cc2)O[C@H]1c1ccccc1N=[N+]=[N-]	inactive

SMILES	cytotoxicity call
O=C1[O][SbH]23[O]C(=O)C([O]2)C2[O][SbH]4([O]C(=O)C([O]4)C1[O]3)[O]C2=O	inactive
CN(C)C(=O)Oc1ccc[n+](C)c1.[Br-]	inactive
Nc1c[n+](CCc2ccccc2)no1	inactive
O=C1C[C@@H](c2ccncc2)C2(CCNCC2)N1	inactive
C[C@H](CO)N1C[C@H](C)[C@@H](CN(C)C(=O)Oc2ccc3ccccc3c2)OCc2cnnn2CCCC1=O	inactive
CNc1ccccc1C(=O)O	inactive
CCCCC[C@H]1C(=O)O[C@H](C)[C@H](NC(=O)c2cccc(NC=O)c2O)C(=O)O[C@@H](C)[C@@H]1OC(=O)CC(C)C	inactive
CCn1nc(-c2cccnc2)nc2c(=O)n(C)c(=O)nc1-2	active
Nc1ccc2c(c1)Cc1ccccc1-2	inactive
Br.CC(Cc1ccc(O)cc1)NCC(O)c1cc(O)cc(O)c1 (stereo not given)	inactive
COC1=CC(=O)OC(C=Cc2ccccc2)C1 (stereo not given)	inactive
CO[C@H]1[C@@H](O)[C@@H](O[C@H]2CC[C@]3(C=O)[C@@H]4[C@@H](CC[C@]3(O)C2)[C@@]2(O)CC[C@H](C3=CC(=O)OC3)[C@@]2(C)C[C@H]4OC(C)=O)O[C@@H](C)[C@@H]1OC(C)=O	inactive
CC1OC(OC2C(O)C(O)C(O)C(O)C2O)C(N)CC1NC(=N)C(=O)O.Cl (stereo not given)	inactive
Cc1cc([C@@H](C#N)c2ccc(Cl)cc2)c(Cl)cc1NC(=O)c1cc(I)cc(I)c1O	active
CCOCC(=O)N[C@H]1CCSC1=O	inactive
CC1(C)C(=O)C=CC2(C)C1=C(O)C(=O)C1(C)C2CCC2(C)C(c3ccoc3)CC3OC321 (stereo not given)	active
O=C1[O][SbH]23[O]C(=O)[C@H]([O]2)[C@H]2[O][SbH]4([O]C(=O)[C@H]([O]4)[C@H]1[O]3)[O]C2=O	active
Cc1ccc(OC(=O)N(C)C[C@@H]2OCc3ccccc3-c3c(n(C)c4ccccc34)C(=O)N([C@H](C)CO)C[C@H]2C)cc1	inactive
CC(=O)OC1CC2C(C)(C)C(=O)C=CC2(C)C2CCC3(C)C(=CC(=O)OC3c3ccoc3)C12C (stereo not given)	inactive
Cc1ccc2c(CCN)c(C)n(C)c2c1	inactive
C[C@H](CO)N1C[C@H](C)[C@@H](CN(C)C(=O)Oc2cccc3ccccc23)OCc2cn(nn2)CCCC1=O	inactive
Cn1ncnc2c(=O)n(C)c(=O)nc1-2	active
